{"source": "PubChem BioAssay", "key": {"[1]": {"assay": "inhibitors of Cryptococcus chitosan production, flow cytometry, Cibacron Brilliant Red staining (AID 1347148);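 note: compound exposure lasted three days at 37 degrees C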", "settings": "Cryptococcus neoformans chitosan, stronger effect = lower value; at 10 µM unless noted"}, "[2]": {"assay": "modifiers of HSF1 nuclear foci, imaging, Selleck Cancer Library (AID 1347162; in the data active = plate-normalised HSF1 focus index below about 0.46)", "settings": "human cells, at 10 µM; SSMD: measured here: HSF1 foci SSMD mean; cell count: measured here: cell number; plate-normalised HSF1 focus index: stronger effect = lower value"}, "[3]": {"assay": "liver-stage malaria parasite growth inhibition, primary screen, cell-based, HepG2, luciferase luminescence, HepG2 viability (AID 624349; in the data active = parasite load remaining mostly below about 12%, no sharp cut-off; inactive = mostly above about 10%;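 note: 100% = mean of DMSO negative control wells on the same plate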)", "settings": "P. berghei liver stage in HepG2, luciferase luminescence, concentration not given here; parasite load remaining: stronger effect = lower value; viability: measured here: HepG2 viability without parasites"}, "[4]": {"assay": "polyglutamine-triggered caspase-3 activation inhibitors, cell-based (AID 1583)", "settings": "polyglutamine-induced caspase-3 activation, cell assay; stronger effect = higher value;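 tested at 10 µM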"}, "[5]": {"assay": "suppressors of polyQ aggregation in yeast, 75Q-TubU reporter (AID 1593)", "settings": "Yeast 75Q polyglutamine aggregation reporter"}, "[6]": {"assay": "rescue of polyQ-huntingtin neuronal dysfunction in worms, whole organism, C. elegans mechanosensory neurons, N-terminal huntingtin (AID 1599)", "settings": "touch response, stronger effect = higher value"}, "[7]": {"assay": "inhibitors of mitochondrial cytochrome c release, biochemical, purified mitochondria (AID 1603);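 note: mouse liver mitochondria challenged with calcium chloride; signal normalized to the plate average as 100%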", "settings": "stronger effect = lower value"}, "[8]": {"assay": "inhibitors of polyQ protein aggregation (AID 1604)", "settings": "polyglutamine-induced protein aggregation inhibition assay; stronger effect = higher value; tested at 2.5 µM"}, "[9]": {"assay": "enhancers of glutamate uptake in motor neurons, MN-1 cell line (AID 1612);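 note: tested at 1 µM final; 0% = mean of DMSO vehicle wells on each plate; positive means more glutamate uptake than control and negative means less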", "settings": "MN-1 motor neuron cells, stronger effect = higher value"}, "[10]": {"assay": "suppressors of polyglutamine aggregation in yeast, 75Q-TubH (AID 1616)", "settings": "S. cerevisiae 75Q-TubH polyglutamine aggregation suppression; stronger effect = higher value"}}, "note": "For part of these data: Measured potencies and affinities stand elsewhere. Calls of active or inactive are those of the source. Unless noted, the rule behind the calls is not given here.", "data": [{"smiles": "O[C@H]1C=C2CCN3Cc4cc5c(cc4C(C23)[C@@H]1O)OCO5", "note": "(stereo partly drawn)", "values": [{"measurement": "fold fluorescence", "setting": "[1]", "result": "10.6 [at 174 µM] (inactive)"}]}, {"smiles": "C/C=C/C/C=C/CCC(=O)[C@@H]1O[C@@H]1C(N)=O", "values": [{"measurement": "fold fluorescence", "setting": "[1]", "result": "8.37 [at 223.9 µM] (inactive)"}]}, {"smiles": "C=CC[C@H]1/C=C(\\C)C[C@@H](C)C[C@@H](OC)[C@@H]2O[C@](O)(C(=O)C(=O)N3CCCC[C@@H]3C(=O)O[C@@H](/C(C)=C/[C@H]3CC[C@H](O)[C@@H](OC)C3)[C@@H](C)[C@H](O)CC1=O)[C@@H](C)C[C@H]2OC", "values": [{"measurement": "fold fluorescence", "setting": "[1]", "result": "13.5 [at 62.2 µM] (inactive)"}]}, {"smiles": "CN(CCc1ccc(Cl)c(Cl)c1)C[C@H](O)COc1ccc(NS(C)(=O)=O)cc1", "values": [{"measurement": "fold fluorescence", "setting": "[1]", "result": "3.81 [at 111.8 µM] (inactive)"}]}, {"smiles": "O=C(O)CNC(=O)[C@H](CS)Cc1ccccc1", "values": [{"measurement": "fold fluorescence", "setting": "[1]", "result": "3.85 [at 197.4 µM] (inactive)"}]}, {"smiles": "CO[C@H]1C[C@@H]2CC[C@@H](C)[C@@](O)(O2)C(=O)C(=O)N2CCCC[C@H]2C(=O)O[C@H]([C@@H](C)C[C@@H]2CC[C@@H](OCCO)[C@H](OC)C2)CC(=O)[C@H](C)/C=C(\\C)[C@@H](O)[C@@H](OC)C(=O)[C@H](C)C[C@H](C)/C=C/C=C/C=C/1C", "values": [{"measurement": "SSMD", "setting": "[2]", "result": 2.84}, {"measurement": "cell count", "setting": "[2]", "result": 6750}, {"measurement": "plate-normalised HSF1 focus index", "setting": "[2]", "result": "1.15 (inactive)"}]}, {"smiles": "CC[C@@H](CO)Nc1nc(NCc2ccccc2)c2ncn(C(C)C)c2n1", "values": [{"measurement": "parasite load remaining", "setting": "[3]", "result": "32.6% (inactive)"}, {"measurement": "viability", "setting": "[3]", "result": 67.3, "unit": "%"}, {"measurement": "fold fluorescence", "setting": "[1]", "result": "9.95 [at 141.1 µM] (inactive)"}]}, {"smiles": "COc1cc(C(=O)NC(=S)Nc2cccc(NC(=O)c3ccccc3)c2)cc(OC)c1OC", "values": [{"measurement": "SSMD", "setting": "[2]", "result": 4.07}, {"measurement": "cell count", "setting": "[2]", "result": 6830}, {"measurement": "plate-normalised HSF1 focus index", "setting": "[2]", "result": "1.24 (inactive)"}]}, {"smiles": "CCCCCCCC/C=C\\CCCCCCCC(=O)OC[C@H](O)COP(=O)(O)O", "values": [{"measurement": "fold fluorescence", "setting": "[1]", "result": "3.84 (inactive)"}]}, {"smiles": "COC(=O)C1=C(C)NC(C)=C(C(=O)OCCN(C)Cc2ccccc2)[C@H]1c1cccc([N+](=O)[O-])c1", "values": [{"measurement": "fold fluorescence", "setting": "[1]", "result": "4.49 [at 104.3 µM] (inactive)"}]}, {"smiles": "COc1c(O)c2c(=O)cc(OC)c3c4c(OC)cc(=O)c5c(O)c(OC)c(C[C@H](C)OC(=O)c6ccccc6)c(c(c1C[C@H](C)OC(=O)Oc1ccc(O)cc1)c23)c54", "values": [{"measurement": "fold fluorescence", "setting": "[1]", "result": "6.48 [at 6.3 µM] (inactive)"}]}, {"smiles": "CC(C)COC[C@H](CN(Cc1ccccc1)c1ccccc1)N1CCCC1", "values": [{"measurement": "fold fluorescence", "setting": "[1]", "result": "8.48 [at 136.4 µM] (inactive)"}]}, {"smiles": "CCCCCCCCCCCCCCCC(=O)OC[C@@H](COP(=O)(O)O)OC(=O)CCCCCCCCCCCCCCC", "values": [{"measurement": "fold fluorescence", "setting": "[1]", "result": "3.86 (inactive)"}]}, {"smiles": "CCCCC[C@@H](O)/C=C/[C@H]1[C@H](C/C=C\\CCCC(=O)O)[C@@H]2CO[C@H]1C2", "values": [{"measurement": "fold fluorescence", "setting": "[1]", "result": "4.13 (inactive)"}]}, {"smiles": "COc1ccc(CC(N)C(=O)N[C@@H]2[C@H](O)[C@@H](n3cnc4c(N(C)C)ncnc43)O[C@H]2CO)cc1", "note": "(stereo partly drawn)", "values": [{"measurement": "fold fluorescence", "setting": "[1]", "result": "4.82 [at 106 µM] (inactive)"}]}, {"smiles": "CN=C(NC#N)Nc1ccc(C2=NNC(=O)C[C@@H]2C)cc1", "values": [{"measurement": "fold fluorescence", "setting": "[1]", "result": "7.2 [at 175.9 µM] (inactive)"}]}, {"smiles": "CCCCOc1cc(C[C@H]2CNC(=O)N2)ccc1OC", "values": [{"measurement": "fold fluorescence", "setting": "[1]", "result": "8.15 [at 179.6 µM] (inactive)"}]}, {"smiles": "C[C@@H](COc1ccccc1)N(CCCl)Cc1ccccc1", "values": [{"measurement": "fold fluorescence", "setting": "[1]", "result": "6.47 [at 164.6 µM] (inactive)"}]}, {"smiles": "CC1=NN(c2ccc(C(=O)O)cc2)C(=O)/C1=C\\c1ccc(-c2cc(C)c(C)cc2[N+](=O)[O-])o1", "values": [{"measurement": "SSMD", "setting": "[2]", "result": 1.04}, {"measurement": "cell count", "setting": "[2]", "result": 6690}, {"measurement": "plate-normalised HSF1 focus index", "setting": "[2]", "result": "1.07 (inactive)"}]}, {"smiles": "CCCCC(C)(O)C/C=C/[C@H]1[C@H](CCCCCCC(=O)O)C(=O)C[C@@H]1O", "note": "(stereo partly drawn)", "values": [{"measurement": "fold fluorescence", "setting": "[1]", "result": "3.98 (inactive)"}]}, {"smiles": "OC[C@@H]1NC[C@@H](O)[C@H](O)[C@H]1O", "values": [{"measurement": "fold fluorescence", "setting": "[1]", "result": "7.48 [at 306.4 µM] (inactive)"}]}, {"smiles": "CCCCC[C@@H](O)CC[C@H]1[C@H](CCCCCCC(=O)O)C(=O)C[C@@H]1O", "values": [{"measurement": "fold fluorescence", "setting": "[1]", "result": "5.11 (inactive)"}]}, {"smiles": "COc1ccc(Cc2nn3c([C@@H](CCCc4ccccc4)[C@@H](C)O)nc(C)c3c(=O)[nH]2)cc1OC", "values": [{"measurement": "SSMD", "setting": "[2]", "result": 2.11}, {"measurement": "cell count", "setting": "[2]", "result": 7160}, {"measurement": "plate-normalised HSF1 focus index", "setting": "[2]", "result": "1.12 (inactive)"}]}, {"smiles": "CC(=O)O[C@@H]1C(=O)[C@]2(C)C([C@@H](OC(=O)c3ccccc3)[C@@]3(O)C[C@@H](OC(=O)[C@@H](O)[C@H](NC(=O)c4ccccc4)c4ccccc4)C(C)=C1C3(C)C)[C@@]1(OC(C)=O)CO[C@H]1C[C@H]2O", "note": "(stereo partly drawn)", "values": [{"measurement": "fold fluorescence", "setting": "[1]", "result": "4.34 [at 58.6 µM] (inactive)"}]}, {"smiles": "O=C(O)CCC/C=C\\C[C@H]1[C@H](/C=C/[C@H](O)COc2cccc(C(F)(F)F)c2)[C@@H](O)C[C@H]1O", "values": [{"measurement": "fold fluorescence", "setting": "[1]", "result": "4.62 (inactive)"}]}, {"smiles": "CCCCC[C@@H](O)/C=C/[C@H]1[C@H](CCCCCCC(=O)O)C(=O)C[C@@H]1O", "values": [{"measurement": "fold fluorescence", "setting": "[1]", "result": "4.03 (inactive)"}]}, {"smiles": "O=C(Nc1ncc([N+](=O)[O-])s1)c1ccc([N+](=O)[O-])c(Cl)c1", "values": [{"measurement": "SSMD", "setting": "[2]", "result": 2.47}, {"measurement": "cell count", "setting": "[2]", "result": 7090}, {"measurement": "plate-normalised HSF1 focus index", "setting": "[2]", "result": "1.15 (inactive)"}]}, {"smiles": "COc1ccc(CCCO[C@@H](Cn2ccnc2)c2ccc(OC)cc2)cc1", "values": [{"measurement": "fold fluorescence", "setting": "[1]", "result": "7.02 [at 136.4 µM] (inactive)"}]}, {"smiles": "C=C1C(=O)O[C@@H]2C3OC3(C)CC/C=C(\\C)CC[C@@H]12", "note": "(stereo partly drawn)", "values": [{"measurement": "inhibition", "setting": "[4]", "result": 14.3, "unit": "%"}, {"measurement": "score", "setting": "[5]", "result": 0.94}, {"measurement": "rescue above control", "setting": "[6]", "result": 8.2}, {"measurement": "cytochrome c release ratio", "setting": "[7]", "result": 0.54}, {"measurement": "inhibition of aggregation", "setting": "[8]", "result": 93.6, "unit": "%"}, {"measurement": "glutamate uptake change", "setting": "[9]", "result": -11, "unit": "%"}, {"measurement": "aggregation suppression score", "setting": "[10]", "result": 0.572}, {"measurement": "fold fluorescence", "setting": "[1]", "result": "11.6 [at 201.4 µM] (inactive)"}]}]}
